# PubChem BioAssay AID1481 (The Scripps Research Institute Molecular Screening Center, 2009)
# “And” between values parts separate entries of the source, which are not always exact repeats. Equal values may be shown once. The campaign covered roughly 220,000 compounds. About 920 (0.42%) were called active. What follows is part of a selection rich in actives, with near analogues and random picks from the rest. Values without a mark were called inactive. No stated cut-off is given here; in the data, active means inhibition above about 15%; inactive means the rest.
# Target: Transitional endoplasmic reticulum ATPase (Homo sapiens) (UniProt P55072)
# Sequence (P55072 whole entry, looked up): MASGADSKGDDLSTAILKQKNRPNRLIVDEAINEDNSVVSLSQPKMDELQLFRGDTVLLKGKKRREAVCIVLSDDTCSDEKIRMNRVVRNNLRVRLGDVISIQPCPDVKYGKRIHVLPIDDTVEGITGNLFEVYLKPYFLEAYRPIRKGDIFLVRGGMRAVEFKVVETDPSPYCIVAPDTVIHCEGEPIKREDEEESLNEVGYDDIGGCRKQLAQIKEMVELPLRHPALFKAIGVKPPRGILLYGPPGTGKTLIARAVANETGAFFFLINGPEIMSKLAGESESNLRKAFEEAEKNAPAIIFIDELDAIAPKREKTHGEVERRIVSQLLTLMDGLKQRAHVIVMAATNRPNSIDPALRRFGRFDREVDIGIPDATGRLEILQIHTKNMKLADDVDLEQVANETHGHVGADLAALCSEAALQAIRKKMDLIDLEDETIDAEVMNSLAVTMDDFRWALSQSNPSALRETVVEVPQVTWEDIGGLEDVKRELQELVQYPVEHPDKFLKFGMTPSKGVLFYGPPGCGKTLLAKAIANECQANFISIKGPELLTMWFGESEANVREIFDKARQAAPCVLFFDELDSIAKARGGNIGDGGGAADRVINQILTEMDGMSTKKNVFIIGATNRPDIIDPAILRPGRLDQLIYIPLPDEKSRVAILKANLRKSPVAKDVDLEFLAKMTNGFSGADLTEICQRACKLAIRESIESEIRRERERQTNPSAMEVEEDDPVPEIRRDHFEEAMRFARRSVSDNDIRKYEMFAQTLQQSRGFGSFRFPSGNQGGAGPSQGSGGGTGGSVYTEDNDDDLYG
# Experiment: p97 ATP hydrolysis blockers – biochemical, primary screen (AID 1481);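 further: 0% = DMSO vehicle and 100% = wells lacking enzyme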
# Conditions: recombinant p97 ATPase, Kinase-Glo ATP luminescence, 3 h; at 8 µM; active compounds read high
row,SMILES,inhibition
1,COc1ccccc1C(=O)Nc1nc2nc(-c3ccccc3)cc(=O)n2[nH]1,14.8% (active)
2,Cc1cc(C)c(NC(=O)CN2C(=O)NC(Cc3ccccc3)C2=O)c(C)c1 (stereo not given),-0.65%
3,CCN(c1ccccc1)S(=O)(=O)c1ccc2[nH]c(=O)[nH]c2c1,5.66%
4,O=C(OCC1O[C@@H](OC(=O)c2cc(O)c(O)c(O)c2)[C@@H](OC(=O)c2cc(O)c(O)c(O)c2)[C@@H](OC(=O)c2cc(O)c(O)c(O)c2)[C@@H]1OC(=O)c1cc(O)c(O)c(O)c1)c1cc(O)c(O)c(O)c1 (stereo not given in full),67% (active)
5,COCC(C)NCc1cc(Br)ccc1OC (stereo not given),0.25%
6,O=C(/C=C/c1ccc(Cl)c([N+](=O)[O-])c1)c1cccnc1,-0.11%
7,COc1ccc(NC(=O)/C(Cl)=C(/Cl)S(=O)Cc2ccc(C)cc2)cn1 (stereo not given),10.7%
8,N#Cc1ccsc1NC(=O)CN1CCN(S(=O)(=O)c2cc(Cl)ccc2Cl)CC1,1.72%
9,CCOC(=O)c1nnn(-c2nc(OC)nc(N(C)C)n2)c1-c1ccccc1,-0.37%
10,C=CCn1c(=S)[nH]c2scc(-c3ccco3)c2c1=O,15.2% (active)
11,Oc1c(C=Nc2cccc3nsnc23)ccc2ccccc12,40.4% (active)
12,CCOC(=O)c1ccccc1C(=O)N1CCOCCOCCOCC1,-4.13%
13,CCN1C(=O)/C(=c2\s/c(=C3\Sc4ccccc4N3C)c(=O)n2C)N(C)C1=S,2.09%
14,CC(Sc1cccc[n+]1[O-])C(=O)Nc1cccc(S(=O)(=O)N2CCOCC2)c1 (stereo not given),4.59%
15,N=C1C(c2nc3ccccc3s2)=C(O)CN1NC(=O)c1ccc([N+](=O)[O-])cc1,28.3% (active)
16,NC(N)=N/N=C/c1ccc(OCc2ccc(Cl)cc2Cl)cc1,17.6% (active)
17,O=C(COC(=O)c1c2c(nc3ccccc13)/C(=C\c1cccs1)CCC2)Nc1ccccc1Cl,-4.57%
18,Cn1cccc1/C=N/NC(=O)CNc1cccc2ccccc12,3.45%
19,CCC(C)NC(=O)CSC1=Nc2ccccc2C2=NC(CCC(=O)NCc3ccco3)C(=O)N12 (stereo not given),18.7% (active)
20,COCC(C)OC(=O)c1c(N)n(CCCN2CCOCC2)c2nc3ccccc3nc12 (stereo not given),4.25%
21,CC(=O)Nc1ccc(S(=O)(=O)Nc2ccc(-c3ccc4nnc(C)n4n3)cc2)cc1,0.45%
22,CC(C)Cn1c(N)c(C(=O)NCc2cccs2)c2nc3ccccc3nc21,4.74%
23,COc1ccc(CCNC(=O)CCCCn2c(=O)[nH]c3ccccc3c2=O)cc1OC,4.64%
24,Cc1cc(C)c2c(n1)nn1c(-n3ccnc3)cc(C)nc21,31.7% (active)

row,SMILES,inhibition
1,CCc1ccccc1NC(=O)CN(c1ccc(OC)cc1OC)S(=O)(=O)c1ccccc1[N+](=O)[O-],0.37%
2,C/C=N/N(c1ccccc1)c1ccccc1,0.39%
3,C/C(CC(=O)Nc1ccc(Cl)cc1)=N\NC(=O)C(=O)NCCO,2.21%
4,C=CCn1c(N)c(C(=O)OCC(C)C)c2nc3ccccc3nc21,21.5% (active)
5,C=CCc1cccc2cc(C(=O)NC3CCCC3)c(=O)oc12,1.22%
6,C#CCOCCOCCOCCNc1nc(N2CCN(C(=O)[C@H](Cc3ccc(O)cc3)n3cc(C(N)CC(C)C)nn3)CC2)nc(N2CCN(C(=O)[C@H](CCC(=O)O)n3cc(C(N)[C@H](C)CC)nn3)CC2)n1 (stereo not given in full),-3.1%
7,COc1ccccc1-n1c(-c2cc(-c3ccco3)[nH]n2)n[nH]c1=S,6.44%
8,COc1ccc(NC(=S)Nc2ccccc2Cl)cn1,2.95%
9,COCCNc1nc2nonc2nc1N(C)Cc1ccc(C)cc1,-0.9%
10,O=C(CC1N=C2c3ccccc3N=C(SCc3ccccc3Cl)N2C1=O)NCc1ccco1 (stereo not given),2.64%
11,CC(C)/C=N/NC(=O)c1cc(Br)ccc1O,-3.39%
12,O=C(N/N=C/c1ccc([N+](=O)[O-])o1)c1cccc(S(=O)(=O)N2CCOCC2)c1,-1.08%
13,CCN(CC)CCNC(=O)CCCCCn1c(=O)[nH]c2cc(C(=O)OC)ccc2c1=O,15% (active)
14,CN1CCN(c2ccc(S(=O)(=O)N3CCOCC3)cc2NC(=O)CCc2ccccc2)CC1,4%
15,CC(Oc1ccccc1F)C(=O)NN (stereo not given),-4.14%
16,CC(C(=O)O)n1cnc2sc3c(c2c1=O)CCCC3 (stereo not given),19.5% (active)
17,CCOc1cc(-c2cc(-c3ccc(OC)cc3)nc(N)c2C#N)ccc1O,2.46%
18,CCC1(CC)NC(=O)N(CC(=O)OCC(=O)NC(=O)c2ccccc2)C1=O,-0.8%
19,Oc1c(Cl)cc(Cl)c(Cl)c1Cc1c(O)c(Cl)cc(Cl)c1Cl,31.6% (active)
20,CCCCN1C(=O)/C(=C/C=C2/C=Cc3ccccc3N2CC)SC1=S,6.25%
21,Oc1ccc2ccccc2c1C=Nc1ccccc1,4.59%
22,CCc1nn(CCCN2CCN(c3cccc(Cl)c3)CC2)c(=O)n1CCOc1ccccc1,-5.07%
23,Cc1ccc(/C=N/NC(=O)COc2ccccc2-c2ccccc2)cc1,-5.12%
24,Cc1cc(NC(=O)CCC(=O)N(c2ccccc2)C(C(=O)NC2CCCC2)c2ccncc2)no1 (stereo not given),3.62%

row,SMILES,inhibition
1,CC(C)CNC(=O)/C=C/C(=O)O,1.63% and 0.6%
2,CCOc1ccc(/C=N/Nc2nncc(-c3ccccc3)n2)cc1OC,0.88%
3,COc1nc(N(C)C)nc(N2CC(=O)N(CCNS(=O)(=O)c3ccc(C)cc3)C2=N)n1,5.1%
4,O=C(NC(=O)N1CCOCC1)c1ccccc1,5.31%
5,C=CCNCCCCOc1ccccc1,-1.97%
6,COc1ccc(-c2cc(-c3ccc(N)cc3)nc(N)c2C#N)cc1OC,18.6% (active)
7,COc1ccccc1CNC(=O)Cn1c(=O)oc2cc(Cl)ccc21,-2.55%
8,Cc1cc(C)c2c(n1)nn1c(N3CCN(c4cccc(Cl)c4)CC3)cc(C)nc21,-0.34%
9,Cc1ccccc1-n1c(C)cc(/C=C2\NC(=O)NC2=O)c1C,-1.59%
10,S=C(Cc1ccc(Cl)cc1)N1CCOCC1,-3.61%
11,COc1ccc(CCNS(=O)(=O)c2ccc(Cl)s2)cc1OC,-7.85%
12,CN(C)c1ccc(/C=C/C(=O)c2ccc(O)cc2)cc1[N+](=O)[O-],0.06%
13,Cc1ccc(Cn2c(SCC(=O)N/N=C/c3ccccc3OCC(=O)O)nc3ccccc32)cc1,-13.9%
14,C#CCN1C(=O)C(O)(CC(=O)c2cc(OC)ccc2OC)c2ccccc21 (stereo not given),4.75%
15,COc1ccc(CC(=O)NCC(=O)N/N=C/c2cc(Br)ccc2OC)cc1,-3.65%
16,O=C1N=C(N2CCc3ccccc3C2)S/C1=C\c1ccc(O)cc1,0.81%
17,O=C(Nc1nnc(Cc2ccccc2)s1)c1cnccn1,1.61%
18,NC(=O)c1ccc(NC(=O)COC(=O)c2c3c(nc4ccccc24)/C(=C\c2ccc4c(c2)OCO4)CCC3)cc1,21.3% (active)
19,CCOC(=O)C(C)n1cnc2sc(C)c(C)c2c1=O (stereo not given),-1.18%
20,COc1ccccc1CNC(=O)COc1ccc(C)nc1[N+](=O)[O-],0.97%
21,Cc1ccccc1Nc1c(-c2ccccc2)nc2ncccn12,4.55%
22,O=C(COc1ccc(/C=N/NS(=O)(=O)c2ccccc2)cc1)NCCc1ccccc1,0.13%
23,COc1cccc(NC(=S)C(C#N)=C2N(C)c3ccccc3N2C)c1,4.23%
24,COc1ccc2c(c1)CCc1cn3ncc(C#N)c3nc1-2,7.2%

row,SMILES,inhibition
1,CCOC(=O)N1CCC(NC(=O)COc2cc(=O)n(C)c3ccccc23)CC1,-0.15%
2,N#CC1=C(N)Oc2[nH]c(=S)[nH]c(=O)c2C12C(=O)Nc1ccccc12 (stereo not given),20.7% (active)
3,COc1ccccc1NC(=O)c1cc(Cl)nc2ccccc12,5.78%
4,N#CC1=C(N)Oc2n[nH]c(CSc3ccccc3)c2C12C(=O)Nc1ccccc12 (stereo not given),7.12%
5,N#Cc1c(N2CCCCC2)nc(N)c2c(N)nc(SCC(=O)O)cc12,53.6% (active)
6,COC(=O)Cn1nc(-c2ccccc2)c2cc(Cl)ccc21,-5.36%
7,COc1ccc(C(C(=O)NC2CCCCC2)N(C(=O)Cc2c[nH]c3ccccc23)c2ccccc2)cc1OC (stereo not given),14.6% (active)
8,O=C1N(c2ccc(Cl)cc2)C(c2ccc(Cl)cc2)N2CCCN12 (stereo not given),4.79%
9,C=CCn1c(N)c(S(=O)(=O)c2cccs2)c2nc3ccccc3nc21,6.58%
10,CC(NCc1ccccc1OC1CCCC1)c1ccccc1 (stereo not given),2.88%
11,CCCCN1C(=O)/C(=C(/C#N)C(N)=O)c2ccccc21,1.92%
12,Nc1nc(SCC(=O)NN(c2ccccc2)c2ccccc2)n[nH]1,-5.25%
13,Cc1cc(Nc2ccc(N3CCOCC3)cc2)c2cccc(C)c2n1,4.03%
14,CC1CCN(c2ccc([N+](=O)[O-])c(SCCO)c2)CC1,7.8%
15,CN1CCC(=NNC(=O)c2ccc(N(Cc3ccc(Cl)cc3)S(C)(=O)=O)cc2)CC1,-1.22%
16,COc1ccc2c(c1)C(=C(C#N)C#N)C(=O)N2CCc1ccccc1,20.6% (active)
17,CN(C)[C@@H]1C(=O)C(C(N)=O)=C(O)[C@@]2(O)C(=O)C3=C(O)c4c(O)ccc(Cl)c4[C@@H](O)[C@H]3C[C@@H]12,23.4% (active)
18,C#CCOCCOCCOCCNc1nc(N2CCN(C(=O)[C@H](CCCCN)n3cc([C@@H](N)C(C)CC)nn3)CC2)nc(N2CCN(C(=O)[C@H](Cc3ccc(O)cc3)n3cc([C@@H](N)C(C)CC)nn3)CC2)n1 (stereo not given in full),13.3%
19,O=C(c1nnc(-c2ccc(Cl)cc2)o1)C1CCCC1,-6.78%
20,CCSc1nc(-c2ccc(OC)cc2)cc(-c2ccc(OC)cc2)c1C#N,0.73%
21,O=S(=O)(Cc1ccccc1)c1nc2ccccc2n1Cc1ccccn1,2.46%
22,NS(=O)(=O)c1ccc(NC(=O)COC(=O)c2c3c(nc4ccccc24)/C(=C\c2ccc4c(c2)OCO4)CCC3)cc1,-1.8%
23,O=C(NCCc1ccccc1)Oc1ccc(Cl)cc1,-1.73%
